# Test results published in ChEMBL document CHEMBL1961873, “Compounds: GSK PKIS; Assays: Nanosyn kinase panel” (2012).
# Experiments:
# [1] = molecular target: Serine/threonine-protein kinase 4 (Homo sapiens) (UniProt Q13043); settings: at 0.1 µM
# [2] = molecular target: Serine/threonine-protein kinase 4 (Homo sapiens) (UniProt Q13043); settings: at 1 µM
# [3] = molecular target: Serine/threonine-protein kinase 3 (Homo sapiens) (UniProt Q13188); settings: at 0.1 µM
# [4] = molecular target: Serine/threonine-protein kinase 3 (Homo sapiens) (UniProt Q13188); settings: at 1 µM
# [5] = molecular target: Serine/threonine-protein kinase 26 (Homo sapiens) (UniProt Q9P289); settings: at 0.1 µM
# Serine/threonine-protein kinase 26 (Homo sapiens), sequence (Q9P289 2-416 limits assumed): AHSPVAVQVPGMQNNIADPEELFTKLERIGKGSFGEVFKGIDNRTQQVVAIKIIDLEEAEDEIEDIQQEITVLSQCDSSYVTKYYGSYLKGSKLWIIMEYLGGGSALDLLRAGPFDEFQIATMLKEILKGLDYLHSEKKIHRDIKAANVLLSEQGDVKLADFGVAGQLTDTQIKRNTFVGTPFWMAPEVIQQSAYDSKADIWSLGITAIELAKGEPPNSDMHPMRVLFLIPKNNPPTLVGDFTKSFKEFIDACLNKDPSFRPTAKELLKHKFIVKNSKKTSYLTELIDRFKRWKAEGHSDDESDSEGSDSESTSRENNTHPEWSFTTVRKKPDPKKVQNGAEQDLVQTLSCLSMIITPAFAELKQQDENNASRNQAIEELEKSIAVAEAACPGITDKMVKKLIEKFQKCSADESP
# [6] = molecular target: Serine/threonine-protein kinase 26 (Homo sapiens) (UniProt Q9P289); settings: at 1 µM
# [7] = molecular target: Serine/threonine-protein kinase PAK 1 (Homo sapiens) (UniProt Q13153); settings: at 0.1 µM
# [8] = molecular target: Serine/threonine-protein kinase PAK 1 (Homo sapiens) (UniProt Q13153); settings: at 1 µM
# [9] = molecular target: Serine/threonine-protein kinase PAK 2 (Homo sapiens) (UniProt Q13177); settings: at 0.1 µM
# Serine/threonine-protein kinase PAK 2 (Homo sapiens), sequence (Q13177 whole entry): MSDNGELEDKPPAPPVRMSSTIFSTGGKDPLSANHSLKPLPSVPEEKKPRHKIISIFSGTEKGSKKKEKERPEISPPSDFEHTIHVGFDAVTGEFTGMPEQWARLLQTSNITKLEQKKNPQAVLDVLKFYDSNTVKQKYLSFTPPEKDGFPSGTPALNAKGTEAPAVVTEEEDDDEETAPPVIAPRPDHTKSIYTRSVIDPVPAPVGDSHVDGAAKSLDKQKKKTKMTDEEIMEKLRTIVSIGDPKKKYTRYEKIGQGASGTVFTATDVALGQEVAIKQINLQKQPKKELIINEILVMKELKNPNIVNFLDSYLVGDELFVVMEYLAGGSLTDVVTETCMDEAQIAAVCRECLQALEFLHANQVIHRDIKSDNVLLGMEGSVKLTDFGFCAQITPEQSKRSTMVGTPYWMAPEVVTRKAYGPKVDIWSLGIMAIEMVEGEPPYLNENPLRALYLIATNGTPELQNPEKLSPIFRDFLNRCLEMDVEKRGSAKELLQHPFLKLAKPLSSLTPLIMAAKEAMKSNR
# [10] = molecular target: Serine/threonine-protein kinase PAK 2 (Homo sapiens) (UniProt Q13177); settings: at 1 µM
# [11] = molecular target: Serine/threonine-protein kinase PAK 3 (Homo sapiens) (UniProt O75914); settings: at 0.1 µM
# Serine/threonine-protein kinase PAK 3 (Homo sapiens), sequence (O75914 whole entry, looked up): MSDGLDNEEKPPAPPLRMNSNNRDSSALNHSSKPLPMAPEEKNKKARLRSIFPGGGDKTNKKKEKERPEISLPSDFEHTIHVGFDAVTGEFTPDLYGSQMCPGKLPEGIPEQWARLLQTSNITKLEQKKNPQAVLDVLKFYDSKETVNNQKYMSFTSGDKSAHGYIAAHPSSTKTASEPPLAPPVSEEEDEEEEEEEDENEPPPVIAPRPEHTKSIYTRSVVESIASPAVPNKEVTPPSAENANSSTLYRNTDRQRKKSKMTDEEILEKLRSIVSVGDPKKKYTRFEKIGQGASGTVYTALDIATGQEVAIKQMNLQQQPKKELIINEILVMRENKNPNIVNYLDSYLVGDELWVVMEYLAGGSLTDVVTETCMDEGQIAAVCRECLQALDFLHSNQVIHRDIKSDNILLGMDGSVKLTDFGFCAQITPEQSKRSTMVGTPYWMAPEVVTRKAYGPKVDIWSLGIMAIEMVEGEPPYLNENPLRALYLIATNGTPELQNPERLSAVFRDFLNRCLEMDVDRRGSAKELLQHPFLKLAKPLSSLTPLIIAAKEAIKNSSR
# [12] = molecular target: Serine/threonine-protein kinase PAK 3 (Homo sapiens) (UniProt O75914); settings: at 1 µM
# [13] = molecular target: Serine/threonine-protein kinase PAK 5 (Homo sapiens) (UniProt Q9P286); settings: at 0.1 µM
# Serine/threonine-protein kinase PAK 5 (Homo sapiens), sequence (Q9P286 whole entry, looked up): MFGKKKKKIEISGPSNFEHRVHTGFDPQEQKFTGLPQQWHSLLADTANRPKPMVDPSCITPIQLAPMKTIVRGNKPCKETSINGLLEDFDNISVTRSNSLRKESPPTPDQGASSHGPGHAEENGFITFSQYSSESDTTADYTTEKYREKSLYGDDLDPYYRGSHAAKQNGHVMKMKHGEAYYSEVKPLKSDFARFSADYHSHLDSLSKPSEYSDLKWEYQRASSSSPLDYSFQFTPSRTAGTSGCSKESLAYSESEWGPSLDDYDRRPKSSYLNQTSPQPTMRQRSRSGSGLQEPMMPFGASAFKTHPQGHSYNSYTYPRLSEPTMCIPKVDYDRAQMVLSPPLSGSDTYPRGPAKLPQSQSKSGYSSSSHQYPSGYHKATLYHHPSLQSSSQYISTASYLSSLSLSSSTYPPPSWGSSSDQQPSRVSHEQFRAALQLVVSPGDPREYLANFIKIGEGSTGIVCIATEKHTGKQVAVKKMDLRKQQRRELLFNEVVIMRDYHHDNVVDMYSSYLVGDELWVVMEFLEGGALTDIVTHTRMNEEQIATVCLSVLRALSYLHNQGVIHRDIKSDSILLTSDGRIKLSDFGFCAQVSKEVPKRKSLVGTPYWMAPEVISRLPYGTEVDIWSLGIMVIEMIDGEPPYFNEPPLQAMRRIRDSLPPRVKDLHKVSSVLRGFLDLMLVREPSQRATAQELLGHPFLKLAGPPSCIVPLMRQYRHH
# [14] = molecular target: Serine/threonine-protein kinase PAK 5 (Homo sapiens) (UniProt Q9P286); settings: at 1 µM
# [15] = molecular target: Serine/threonine-protein kinase PAK 6 (Homo sapiens) (UniProt Q9NQU5); settings: at 0.1 µM
# [16] = molecular target: Serine/threonine-protein kinase PAK 6 (Homo sapiens) (UniProt Q9NQU5); settings: at 1 µM
# [17] = system: Tyrosine-protein kinase ABL1 (Homo sapiens), P00519 [E255K]; settings: at 0.1 µM
# [18] = system: Tyrosine-protein kinase ABL1 (Homo sapiens), P00519 [E255K]; settings: at 1 µM
# [19] = system: Tyrosine-protein kinase ABL1 (Homo sapiens), P00519 [H396P]; settings: at 0.1 µM
# [20] = system: Tyrosine-protein kinase ABL1 (Homo sapiens), P00519 [H396P]; settings: at 1 µM
# [21] = system: Tyrosine-protein kinase ABL1 (Homo sapiens), P00519 [M351T]; settings: at 0.1 µM
# [22] = system: Tyrosine-protein kinase ABL1 (Homo sapiens), P00519 [M351T]; settings: at 1 µM
# [23] = system: Tyrosine-protein kinase ABL1 (Homo sapiens), P00519 [Q252H]; settings: at 0.1 µM
# [24] = system: Tyrosine-protein kinase ABL1 (Homo sapiens), P00519 [Q252H]; settings: at 1 µM
# [25] = system: Tyrosine-protein kinase ABL1 (Homo sapiens), P00519 [T315I]; settings: at 0.1 µM
# [26] = system: Tyrosine-protein kinase ABL1 (Homo sapiens), P00519 [T315I]; settings: at 1 µM
# [27] = system: Tyrosine-protein kinase ABL1 (Homo sapiens), P00519 [Y253F]; settings: at 0.1 µM
# [28] = system: Tyrosine-protein kinase ABL1 (Homo sapiens), P00519 [Y253F]; settings: at 1 µM
# [29] = molecular target: Tyrosine-protein kinase ABL1 (Homo sapiens) (UniProt P00519); settings: at 0.1 µM
# [30] = molecular target: Tyrosine-protein kinase ABL1 (Homo sapiens) (UniProt P00519); settings: at 1 µM
# [31] = molecular target: ALK tyrosine kinase receptor (Homo sapiens) (UniProt Q9UM73); settings: at 0.1 µM
# [32] = molecular target: ALK tyrosine kinase receptor (Homo sapiens) (UniProt Q9UM73); settings: at 1 µM
# [33] = molecular target: Tyrosine-protein kinase ABL2 (Homo sapiens) (UniProt P42684); settings: at 0.1 µM
# [34] = molecular target: Tyrosine-protein kinase ABL2 (Homo sapiens) (UniProt P42684); settings: at 1 µM
# [35] = molecular target: Tyrosine-protein kinase receptor UFO (Homo sapiens) (UniProt P30530); settings: at 0.1 µM
# [36] = molecular target: Tyrosine-protein kinase receptor UFO (Homo sapiens) (UniProt P30530); settings: at 1 µM
# [37] = molecular target: Tyrosine-protein kinase Blk (Homo sapiens) (UniProt P51451); settings: at 0.1 µM
# [38] = molecular target: Tyrosine-protein kinase Blk (Homo sapiens) (UniProt P51451); settings: at 1 µM
# [39] = molecular target: Cytoplasmic tyrosine-protein kinase BMX (Homo sapiens) (UniProt P51813); settings: at 0.1 µM
# [40] = molecular target: Cytoplasmic tyrosine-protein kinase BMX (Homo sapiens) (UniProt P51813); settings: at 1 µM
# [41] = molecular target: Protein-tyrosine kinase 6 (Homo sapiens) (UniProt Q13882); settings: at 0.1 µM
# Protein-tyrosine kinase 6 (Homo sapiens), sequence (Q13882 whole entry, looked up): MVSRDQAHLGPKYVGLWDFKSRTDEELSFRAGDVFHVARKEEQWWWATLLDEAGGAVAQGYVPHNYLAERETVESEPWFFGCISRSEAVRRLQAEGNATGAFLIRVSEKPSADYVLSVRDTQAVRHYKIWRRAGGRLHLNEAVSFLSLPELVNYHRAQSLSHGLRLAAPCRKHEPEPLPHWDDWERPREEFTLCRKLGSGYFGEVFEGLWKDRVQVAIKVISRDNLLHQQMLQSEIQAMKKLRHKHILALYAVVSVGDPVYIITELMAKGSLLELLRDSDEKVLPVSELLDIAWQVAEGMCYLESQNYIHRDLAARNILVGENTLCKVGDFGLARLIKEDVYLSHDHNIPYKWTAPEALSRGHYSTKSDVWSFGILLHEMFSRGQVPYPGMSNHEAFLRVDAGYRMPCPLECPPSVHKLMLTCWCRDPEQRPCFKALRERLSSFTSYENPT
# [42] = molecular target: Protein-tyrosine kinase 6 (Homo sapiens) (UniProt Q13882); settings: at 1 µM
# [43] = molecular target: Tyrosine-protein kinase BTK (Homo sapiens) (UniProt Q06187); settings: at 0.1 µM
# Tyrosine-protein kinase BTK (Homo sapiens), sequence (Q06187 whole entry): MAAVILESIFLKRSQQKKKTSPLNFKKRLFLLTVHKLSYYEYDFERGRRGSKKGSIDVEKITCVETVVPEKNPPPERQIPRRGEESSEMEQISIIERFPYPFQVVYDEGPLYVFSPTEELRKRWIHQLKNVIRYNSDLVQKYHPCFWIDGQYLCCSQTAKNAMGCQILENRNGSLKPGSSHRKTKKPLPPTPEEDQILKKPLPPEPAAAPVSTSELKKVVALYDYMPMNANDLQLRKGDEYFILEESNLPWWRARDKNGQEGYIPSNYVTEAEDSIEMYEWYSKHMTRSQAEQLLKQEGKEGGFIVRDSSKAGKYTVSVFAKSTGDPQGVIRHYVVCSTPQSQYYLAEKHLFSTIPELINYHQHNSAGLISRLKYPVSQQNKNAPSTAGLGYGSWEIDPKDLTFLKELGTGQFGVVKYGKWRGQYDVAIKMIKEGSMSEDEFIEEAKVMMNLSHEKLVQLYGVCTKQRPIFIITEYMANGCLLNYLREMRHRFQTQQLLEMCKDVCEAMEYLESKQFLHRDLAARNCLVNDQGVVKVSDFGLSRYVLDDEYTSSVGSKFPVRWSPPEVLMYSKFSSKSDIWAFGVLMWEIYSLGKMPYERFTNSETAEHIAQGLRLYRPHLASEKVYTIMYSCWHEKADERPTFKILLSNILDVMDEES
# [44] = molecular target: Tyrosine-protein kinase BTK (Homo sapiens) (UniProt Q06187); settings: at 1 µM
# [45] = molecular target: Tyrosine-protein kinase CSK (Homo sapiens) (UniProt P41240); settings: at 0.1 µM
# [46] = molecular target: Tyrosine-protein kinase CSK (Homo sapiens) (UniProt P41240); settings: at 1 µM
# [47] = molecular target: Discoidin domain-containing receptor 2 (Homo sapiens) (UniProt Q16832); settings: at 0.1 µM
# [48] = molecular target: Discoidin domain-containing receptor 2 (Homo sapiens) (UniProt Q16832); settings: at 1 µM
# [49] = molecular target: Epidermal growth factor receptor (Homo sapiens) (UniProt P00533); settings: at 0.1 µM
# [50] = molecular target: Epidermal growth factor receptor (Homo sapiens) (UniProt P00533); settings: at 1 µM
# [51] = system: Epidermal growth factor receptor (Homo sapiens), P00533 [L858R]; settings: at 0.1 µM
# Epidermal growth factor receptor (Homo sapiens), P00533 [L858R], sequence (P00533 whole entry L858R): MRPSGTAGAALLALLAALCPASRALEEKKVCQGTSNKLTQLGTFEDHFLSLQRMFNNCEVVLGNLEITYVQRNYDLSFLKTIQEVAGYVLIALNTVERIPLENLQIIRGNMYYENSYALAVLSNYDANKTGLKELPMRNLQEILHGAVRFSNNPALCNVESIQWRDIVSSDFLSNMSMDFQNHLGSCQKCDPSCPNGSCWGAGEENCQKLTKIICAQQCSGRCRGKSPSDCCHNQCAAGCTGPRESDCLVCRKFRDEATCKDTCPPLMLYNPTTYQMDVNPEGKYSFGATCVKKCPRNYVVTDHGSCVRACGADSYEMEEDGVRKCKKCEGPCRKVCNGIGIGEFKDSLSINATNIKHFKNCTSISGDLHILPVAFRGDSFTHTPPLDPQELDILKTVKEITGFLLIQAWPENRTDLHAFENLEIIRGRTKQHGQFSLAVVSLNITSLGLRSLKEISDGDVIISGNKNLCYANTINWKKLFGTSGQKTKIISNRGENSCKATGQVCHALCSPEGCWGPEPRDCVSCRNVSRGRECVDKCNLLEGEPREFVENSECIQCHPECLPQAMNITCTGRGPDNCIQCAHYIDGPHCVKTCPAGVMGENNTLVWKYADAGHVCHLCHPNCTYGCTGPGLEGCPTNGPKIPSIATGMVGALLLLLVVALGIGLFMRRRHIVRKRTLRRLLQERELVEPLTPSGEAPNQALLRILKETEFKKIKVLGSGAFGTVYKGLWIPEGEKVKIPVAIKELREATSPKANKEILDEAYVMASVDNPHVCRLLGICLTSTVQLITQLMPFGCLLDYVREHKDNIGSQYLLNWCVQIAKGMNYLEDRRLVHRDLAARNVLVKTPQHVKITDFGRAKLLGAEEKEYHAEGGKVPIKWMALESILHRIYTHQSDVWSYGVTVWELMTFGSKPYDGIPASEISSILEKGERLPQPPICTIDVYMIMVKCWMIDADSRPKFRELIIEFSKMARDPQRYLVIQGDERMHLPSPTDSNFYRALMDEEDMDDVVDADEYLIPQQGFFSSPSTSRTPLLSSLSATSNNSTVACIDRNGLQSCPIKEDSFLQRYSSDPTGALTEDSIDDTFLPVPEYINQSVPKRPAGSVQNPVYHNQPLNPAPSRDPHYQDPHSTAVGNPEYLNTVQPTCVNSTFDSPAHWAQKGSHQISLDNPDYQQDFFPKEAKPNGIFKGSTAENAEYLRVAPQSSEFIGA
# [52] = system: Epidermal growth factor receptor (Homo sapiens), P00533 [L858R]; settings: at 1 µM
# [53] = system: Epidermal growth factor receptor (Homo sapiens), P00533 [L861Q]; settings: at 0.1 µM
# [54] = system: Epidermal growth factor receptor (Homo sapiens), P00533 [L861Q]; settings: at 1 µM
# [55] = system: Epidermal growth factor receptor (Homo sapiens), P00533 [T790M]; settings: at 0.1 µM
# [56] = system: Epidermal growth factor receptor (Homo sapiens), P00533 [T790M]; settings: at 1 µM
# Serine/threonine-protein kinase 3 (Homo sapiens), sequence (Q13188 whole entry): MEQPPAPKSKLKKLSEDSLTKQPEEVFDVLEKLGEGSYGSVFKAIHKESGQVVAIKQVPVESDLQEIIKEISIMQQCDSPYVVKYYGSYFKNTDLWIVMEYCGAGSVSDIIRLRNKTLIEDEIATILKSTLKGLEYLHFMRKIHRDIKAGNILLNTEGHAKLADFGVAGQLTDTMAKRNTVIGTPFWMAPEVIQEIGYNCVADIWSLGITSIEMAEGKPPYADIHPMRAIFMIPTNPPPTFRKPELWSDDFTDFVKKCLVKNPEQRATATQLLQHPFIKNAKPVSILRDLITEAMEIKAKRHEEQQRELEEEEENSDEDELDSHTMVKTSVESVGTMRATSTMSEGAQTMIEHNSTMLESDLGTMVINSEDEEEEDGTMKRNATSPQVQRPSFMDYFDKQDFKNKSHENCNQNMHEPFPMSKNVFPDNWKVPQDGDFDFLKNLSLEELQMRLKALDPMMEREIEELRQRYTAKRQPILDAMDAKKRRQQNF
structure (smiles),measurement,setting,value
CNC(=O)Oc1cc(C)c(/C=C/c2cncc(C(=O)NC)c2)c(C)c1,inhibition,[1],4.28%
same,inhibition,[2],7.77%
same,inhibition,[3],4.88%
same,inhibition,[4],4.5%
same,inhibition,[5],-0.01%
same,inhibition,[6],-0.02%
same,inhibition,[7],3.48%
same,inhibition,[8],5.41%
same,inhibition,[9],1.99%
same,inhibition,[10],1.98%
same,inhibition,[11],1.98%
same,inhibition,[12],3.68%
same,inhibition,[13],-4.59%
same,inhibition,[14],-1.52%
same,inhibition,[15],5.83%
same,inhibition,[16],-0.24%
same,inhibition,[17],7.72%
same,inhibition,[18],50.5%
same,inhibition,[19],17.9%
same,inhibition,[20],66.5%
same,inhibition,[21],18.4%
same,inhibition,[22],65%
same,inhibition,[23],14.5%
same,inhibition,[24],58.6%
same,inhibition,[25],1.76%
same,inhibition,[26],3.56%
same,inhibition,[27],23%
same,inhibition,[28],69.2%
same,inhibition,[29],12.9%
same,inhibition,[30],55.8%
same,inhibition,[31],2.46%
same,inhibition,[32],14.2%
same,inhibition,[33],9.35%
same,inhibition,[34],64.3%
same,inhibition,[35],-1.68%
same,inhibition,[36],1.31%
same,inhibition,[37],2.38%
same,inhibition,[38],17.7%
same,inhibition,[39],6.61%
same,inhibition,[40],48.2%
same,inhibition,[41],17.1%
same,inhibition,[42],66.2%
same,inhibition,[43],3.71%
same,inhibition,[44],7.17%
same,inhibition,[45],7.8%
same,inhibition,[46],23%
same,inhibition,[47],1.69%
same,inhibition,[48],4.31%
same,inhibition,[49],1.01%
same,inhibition,[50],3.7%
same,inhibition,[51],1.37%
same,inhibition,[52],18.1%
same,inhibition,[53],1.07%
same,inhibition,[54],2.38%
same,inhibition,[55],0.88%
same,inhibition,[56],0.02%
